Among the data in publication PMC7862700, “An all-to-all approach to the identification of sequence-specific readers for epigenetic DNA modifications on cytosine” are binding signal values, retold here.

Common to all, as to assay: DAPPL (digital affinity profiling via proximity ligation, sequencing); 10 mM Tris-HCl pH 7.5, 50 mM NaCl, 1 mM DTT, 4% glycerol, room temperature, 30 min; GST-TFs on glutathione beads, 16-mer random dsDNA library, 0.1% formaldehyde crosslink after washing; high values mean tight binding
In one assay the target is T1, FEV (Homo sapiens, UniProt Q99581 1-238).
T1 sequence: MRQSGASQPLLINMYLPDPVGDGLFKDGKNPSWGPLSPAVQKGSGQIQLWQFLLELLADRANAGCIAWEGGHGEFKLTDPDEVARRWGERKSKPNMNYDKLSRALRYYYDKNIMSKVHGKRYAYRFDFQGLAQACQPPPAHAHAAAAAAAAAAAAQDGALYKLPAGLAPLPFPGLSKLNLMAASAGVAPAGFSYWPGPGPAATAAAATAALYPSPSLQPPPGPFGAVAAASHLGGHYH
As to conditions: protein: recombinant; tags: N-terminal GST; dsDNA, one strand shown. The method in brief:
(§1)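 Binding signal is defined as a hexamer's read frequency for one factor over its frequency for the tag-only sample. To obtain reads, GST-fused human transcription factors were expressed in yeast, captured on glutathione beads, barcoded with DNA and pooled with that sample. Pools met 200 nmole of a 16-mer random double-stranded DNA library in Tris/NaCl/DTT/glycerol buffer for 30 min at room temperature before washing, 0.1% formaldehyde crosslinking, proximity ligation (BsaI/T4 ligase, 1 h, 37 °C), PCR and Illumina NextSeq500 sequencing.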

In the next assay the target is ETV5 (Homo sapiens, UniProt P41161 1-510). As to conditions: protein: recombinant; tags: N-terminal GST; dsDNA, one strand shown. The method in brief:
as §1

For a further assay, the target named is HSF1 (Homo sapiens, UniProt Q00613 1-529). The settings on record: protein: recombinant; tags: N-terminal GST; chain copies: 3; dsDNA, one strand shown. In outline: as §1
Another assay concerns the target T2, SPIC (Homo sapiens, UniProt Q8N5J4 1-248).
T2 sequence: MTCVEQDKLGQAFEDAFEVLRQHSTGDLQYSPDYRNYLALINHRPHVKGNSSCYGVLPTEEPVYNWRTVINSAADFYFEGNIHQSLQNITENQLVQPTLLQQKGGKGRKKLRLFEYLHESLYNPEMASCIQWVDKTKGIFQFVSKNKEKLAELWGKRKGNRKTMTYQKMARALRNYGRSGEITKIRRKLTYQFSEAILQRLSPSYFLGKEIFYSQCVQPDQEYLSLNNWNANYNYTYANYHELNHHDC
As to conditions: protein: recombinant; tags: N-terminal GST; dsDNA, one strand shown. The method in brief:
as §1

A further assay deals with ELF4 (Homo sapiens, UniProt Q99607 1-663). As to conditions: protein: recombinant; tags: N-terminal GST; dsDNA, one strand shown. In outline:
as §1

For the next assay, the target named is T3, ELK4 (Homo sapiens, UniProt P28324-2 1-405).
T3 sequence: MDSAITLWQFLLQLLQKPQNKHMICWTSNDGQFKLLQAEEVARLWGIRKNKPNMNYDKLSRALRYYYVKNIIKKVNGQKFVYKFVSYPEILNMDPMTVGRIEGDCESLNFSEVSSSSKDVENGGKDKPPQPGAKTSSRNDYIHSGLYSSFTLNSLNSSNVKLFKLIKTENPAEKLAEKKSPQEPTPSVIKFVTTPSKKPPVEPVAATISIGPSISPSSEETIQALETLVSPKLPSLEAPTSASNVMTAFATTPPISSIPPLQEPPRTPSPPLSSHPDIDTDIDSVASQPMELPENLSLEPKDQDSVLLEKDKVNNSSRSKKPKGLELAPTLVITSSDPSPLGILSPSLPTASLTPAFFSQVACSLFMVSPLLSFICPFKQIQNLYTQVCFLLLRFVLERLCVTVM
The settings on record: protein: recombinant; tags: N-terminal GST; dsDNA, one strand shown. In outline:
as §1

A further assay concerns the target T4, ETV2 (Homo sapiens, UniProt O00321 1-342).
T4 sequence: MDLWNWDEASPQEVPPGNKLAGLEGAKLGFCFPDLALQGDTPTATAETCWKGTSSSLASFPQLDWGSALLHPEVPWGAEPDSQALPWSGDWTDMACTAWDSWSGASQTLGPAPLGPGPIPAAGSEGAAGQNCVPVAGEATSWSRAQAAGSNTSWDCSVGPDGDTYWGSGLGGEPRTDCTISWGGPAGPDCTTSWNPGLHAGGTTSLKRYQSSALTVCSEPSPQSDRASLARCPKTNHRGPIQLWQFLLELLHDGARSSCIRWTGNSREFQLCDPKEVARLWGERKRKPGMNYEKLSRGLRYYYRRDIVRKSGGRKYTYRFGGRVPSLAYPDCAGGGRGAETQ
As to conditions: protein: recombinant; tags: N-terminal GST; dsDNA, one strand shown. The method in brief: as §1

The next assay addresses T5, ELF3 (Homo sapiens, UniProt P78545 1-371).
T5 sequence: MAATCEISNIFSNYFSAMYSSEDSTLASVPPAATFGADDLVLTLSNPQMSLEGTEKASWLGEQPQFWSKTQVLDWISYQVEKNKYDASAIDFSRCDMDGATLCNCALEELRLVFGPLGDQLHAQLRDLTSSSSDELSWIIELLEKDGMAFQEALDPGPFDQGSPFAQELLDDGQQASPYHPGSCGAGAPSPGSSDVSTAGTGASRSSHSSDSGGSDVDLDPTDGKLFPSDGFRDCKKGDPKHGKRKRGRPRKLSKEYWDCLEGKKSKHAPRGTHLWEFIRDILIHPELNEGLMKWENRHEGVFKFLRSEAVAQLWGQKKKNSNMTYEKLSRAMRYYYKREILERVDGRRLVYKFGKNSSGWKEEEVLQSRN
The settings on record: protein: recombinant; tags: N-terminal GST; dsDNA, one strand shown. In outline: as §1

The next assay concerns the target CRX (Homo sapiens, UniProt O43186 1-299). The settings on record: protein: recombinant; tags: N-terminal GST; dsDNA, one strand shown. In outline: as §1
The target of a further assay is ETV1 (Homo sapiens, UniProt P50549 1-477). The settings on record: protein: recombinant; tags: N-terminal GST; dsDNA, one strand shown. In outline:
as §1

The target of another assay is T6, ERF (Homo sapiens, UniProt P50548 1-548).
T6 sequence: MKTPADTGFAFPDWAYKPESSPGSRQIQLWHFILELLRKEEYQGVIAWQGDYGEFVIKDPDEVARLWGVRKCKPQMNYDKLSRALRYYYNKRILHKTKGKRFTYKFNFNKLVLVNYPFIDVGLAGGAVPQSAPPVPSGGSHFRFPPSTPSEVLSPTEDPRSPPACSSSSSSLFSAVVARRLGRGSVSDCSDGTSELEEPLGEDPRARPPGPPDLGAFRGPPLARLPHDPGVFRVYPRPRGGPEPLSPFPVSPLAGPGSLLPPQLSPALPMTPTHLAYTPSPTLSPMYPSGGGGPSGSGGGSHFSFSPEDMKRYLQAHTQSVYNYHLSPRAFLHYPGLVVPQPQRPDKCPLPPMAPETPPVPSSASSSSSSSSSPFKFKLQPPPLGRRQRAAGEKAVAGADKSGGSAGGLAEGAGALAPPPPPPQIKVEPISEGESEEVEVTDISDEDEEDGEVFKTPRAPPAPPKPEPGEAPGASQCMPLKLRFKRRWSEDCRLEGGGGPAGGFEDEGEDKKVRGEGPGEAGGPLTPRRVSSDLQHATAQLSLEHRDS
The settings on record: protein: recombinant; tags: N-terminal GST; dsDNA, one strand shown. In outline: as §1

The next assay concerns the target T7, ETV3L (Homo sapiens, UniProt Q6ZN32 1-361).
T7 sequence: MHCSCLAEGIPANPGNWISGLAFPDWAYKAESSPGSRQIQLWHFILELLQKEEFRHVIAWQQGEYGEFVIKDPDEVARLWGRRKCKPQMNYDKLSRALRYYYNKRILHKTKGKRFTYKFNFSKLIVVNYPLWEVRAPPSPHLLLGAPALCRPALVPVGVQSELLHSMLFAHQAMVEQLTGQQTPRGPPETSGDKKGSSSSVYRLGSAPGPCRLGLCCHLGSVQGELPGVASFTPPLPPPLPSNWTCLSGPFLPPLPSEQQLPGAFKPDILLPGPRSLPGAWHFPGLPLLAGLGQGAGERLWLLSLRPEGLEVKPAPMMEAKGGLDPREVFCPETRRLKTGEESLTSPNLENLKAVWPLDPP
The settings on record: protein: recombinant; tags: N-terminal GST; dsDNA, one strand shown. In outline: as §1

The target in the next assay is T8, ETS2 (Homo sapiens, UniProt P15036 1-469).
T8 sequence: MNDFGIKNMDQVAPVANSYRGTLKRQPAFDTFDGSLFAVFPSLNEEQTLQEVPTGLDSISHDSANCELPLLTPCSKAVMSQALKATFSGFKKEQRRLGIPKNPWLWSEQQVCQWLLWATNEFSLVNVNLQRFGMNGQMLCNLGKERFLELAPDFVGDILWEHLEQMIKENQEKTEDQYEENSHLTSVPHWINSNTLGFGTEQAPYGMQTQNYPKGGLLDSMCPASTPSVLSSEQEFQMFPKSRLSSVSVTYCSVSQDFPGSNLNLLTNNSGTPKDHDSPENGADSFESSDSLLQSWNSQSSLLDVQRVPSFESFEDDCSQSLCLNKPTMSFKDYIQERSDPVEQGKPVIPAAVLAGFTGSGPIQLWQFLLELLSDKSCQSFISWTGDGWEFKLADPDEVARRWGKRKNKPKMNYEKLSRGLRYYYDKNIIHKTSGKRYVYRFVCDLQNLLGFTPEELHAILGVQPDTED
As to conditions: protein: recombinant; tags: N-terminal GST; dsDNA, one strand shown. In outline:
as §1

A further assay has as its target T9, SPDEF (Homo sapiens, UniProt O95238 1-335).
T9 sequence: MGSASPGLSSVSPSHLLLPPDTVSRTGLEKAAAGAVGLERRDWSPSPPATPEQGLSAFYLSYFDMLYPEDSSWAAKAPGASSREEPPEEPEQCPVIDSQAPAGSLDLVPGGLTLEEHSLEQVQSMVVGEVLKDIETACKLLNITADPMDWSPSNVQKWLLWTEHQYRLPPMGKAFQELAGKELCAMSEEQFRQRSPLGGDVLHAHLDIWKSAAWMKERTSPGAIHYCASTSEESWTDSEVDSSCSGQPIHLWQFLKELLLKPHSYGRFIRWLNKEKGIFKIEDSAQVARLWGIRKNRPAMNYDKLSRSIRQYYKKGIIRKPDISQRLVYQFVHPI
The settings on record: protein: recombinant; tags: N-terminal GST; dsDNA, one strand shown. In outline:
as §1

The target of a further assay is T10, ETV7 (Homo sapiens, UniProt Q9Y603 1-341).
T10 sequence: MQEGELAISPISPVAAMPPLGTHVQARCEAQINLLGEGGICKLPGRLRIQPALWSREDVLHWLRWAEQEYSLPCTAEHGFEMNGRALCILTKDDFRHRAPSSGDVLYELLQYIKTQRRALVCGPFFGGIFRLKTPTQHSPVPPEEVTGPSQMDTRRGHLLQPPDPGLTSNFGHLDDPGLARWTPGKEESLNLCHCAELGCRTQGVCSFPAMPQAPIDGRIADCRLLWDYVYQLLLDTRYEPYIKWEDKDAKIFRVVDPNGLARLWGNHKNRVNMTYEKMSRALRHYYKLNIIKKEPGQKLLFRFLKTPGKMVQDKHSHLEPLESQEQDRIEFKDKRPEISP
The settings on record: protein: recombinant; tags: N-terminal GST; dsDNA, one strand shown. The method in brief: as §1

The target of another assay is T11, ELF5 (Homo sapiens, UniProt Q9UKW6-2 1-255).
T11 sequence: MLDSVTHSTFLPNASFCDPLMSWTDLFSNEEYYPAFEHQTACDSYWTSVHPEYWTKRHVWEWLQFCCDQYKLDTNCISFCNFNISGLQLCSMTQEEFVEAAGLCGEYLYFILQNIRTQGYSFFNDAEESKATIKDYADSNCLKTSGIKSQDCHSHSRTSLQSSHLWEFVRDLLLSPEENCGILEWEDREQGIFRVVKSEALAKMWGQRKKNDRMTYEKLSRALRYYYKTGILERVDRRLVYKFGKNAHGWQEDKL
As to conditions: protein: recombinant; tags: N-terminal GST; dsDNA, one strand shown. The method in brief: as §1

The target of a further assay is T12, ETV3 (Homo sapiens, UniProt P41162-2 1-143).
T12 sequence: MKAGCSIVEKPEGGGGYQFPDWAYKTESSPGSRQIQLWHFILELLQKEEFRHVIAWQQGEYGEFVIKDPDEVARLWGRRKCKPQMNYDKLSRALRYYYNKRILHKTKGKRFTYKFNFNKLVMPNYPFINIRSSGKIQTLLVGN
As to conditions: protein: recombinant; tags: N-terminal GST; dsDNA, one strand shown. In outline:
as §1

A further assay has as its target ETV6 (Homo sapiens, UniProt P41212 1-452). As to conditions: protein: recombinant; tags: N-terminal GST; dsDNA, one strand shown. In outline:
as §1

Sequence of ETV5 (P41161 whole entry): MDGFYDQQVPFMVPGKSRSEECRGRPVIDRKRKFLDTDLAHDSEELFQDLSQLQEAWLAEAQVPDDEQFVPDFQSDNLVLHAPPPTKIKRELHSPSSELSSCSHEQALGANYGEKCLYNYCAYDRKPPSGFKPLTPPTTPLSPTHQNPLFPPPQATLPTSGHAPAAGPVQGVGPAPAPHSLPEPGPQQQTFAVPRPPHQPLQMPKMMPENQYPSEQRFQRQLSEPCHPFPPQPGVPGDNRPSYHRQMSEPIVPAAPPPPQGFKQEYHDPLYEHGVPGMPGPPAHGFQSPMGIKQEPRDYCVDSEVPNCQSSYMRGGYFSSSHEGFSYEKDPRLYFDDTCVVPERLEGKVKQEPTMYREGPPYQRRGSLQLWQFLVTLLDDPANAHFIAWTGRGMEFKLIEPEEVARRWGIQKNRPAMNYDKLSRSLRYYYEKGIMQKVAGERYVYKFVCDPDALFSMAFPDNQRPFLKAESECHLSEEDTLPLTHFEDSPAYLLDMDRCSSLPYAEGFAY
Sequence of HSF1 (Q00613 whole entry): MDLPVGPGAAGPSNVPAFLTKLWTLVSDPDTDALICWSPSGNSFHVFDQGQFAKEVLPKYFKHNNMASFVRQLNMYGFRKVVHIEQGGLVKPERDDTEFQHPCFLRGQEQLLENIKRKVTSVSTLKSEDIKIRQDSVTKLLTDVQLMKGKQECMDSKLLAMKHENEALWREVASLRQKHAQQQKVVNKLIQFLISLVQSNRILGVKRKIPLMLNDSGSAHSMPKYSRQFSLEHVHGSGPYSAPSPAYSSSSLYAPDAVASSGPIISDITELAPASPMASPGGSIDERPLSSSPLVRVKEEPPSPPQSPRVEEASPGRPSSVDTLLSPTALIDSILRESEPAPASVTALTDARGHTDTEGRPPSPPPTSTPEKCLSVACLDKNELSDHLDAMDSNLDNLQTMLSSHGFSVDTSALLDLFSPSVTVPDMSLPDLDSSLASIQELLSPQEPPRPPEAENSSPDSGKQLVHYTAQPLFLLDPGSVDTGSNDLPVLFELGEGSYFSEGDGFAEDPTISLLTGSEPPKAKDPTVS
Sequence of ETV6 (P41212 whole entry): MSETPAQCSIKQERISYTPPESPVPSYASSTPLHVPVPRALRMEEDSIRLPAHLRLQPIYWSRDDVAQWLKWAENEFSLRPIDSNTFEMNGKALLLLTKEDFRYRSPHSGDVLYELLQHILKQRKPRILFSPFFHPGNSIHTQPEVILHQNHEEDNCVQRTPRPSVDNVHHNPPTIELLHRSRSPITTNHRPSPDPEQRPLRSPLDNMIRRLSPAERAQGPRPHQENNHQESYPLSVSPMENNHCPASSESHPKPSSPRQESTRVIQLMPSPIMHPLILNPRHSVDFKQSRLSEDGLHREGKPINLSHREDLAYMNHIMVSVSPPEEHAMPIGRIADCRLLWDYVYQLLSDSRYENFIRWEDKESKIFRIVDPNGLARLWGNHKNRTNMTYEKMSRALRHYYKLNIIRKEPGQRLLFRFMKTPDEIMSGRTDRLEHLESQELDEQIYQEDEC
Sequence of CRX (O43186 whole entry): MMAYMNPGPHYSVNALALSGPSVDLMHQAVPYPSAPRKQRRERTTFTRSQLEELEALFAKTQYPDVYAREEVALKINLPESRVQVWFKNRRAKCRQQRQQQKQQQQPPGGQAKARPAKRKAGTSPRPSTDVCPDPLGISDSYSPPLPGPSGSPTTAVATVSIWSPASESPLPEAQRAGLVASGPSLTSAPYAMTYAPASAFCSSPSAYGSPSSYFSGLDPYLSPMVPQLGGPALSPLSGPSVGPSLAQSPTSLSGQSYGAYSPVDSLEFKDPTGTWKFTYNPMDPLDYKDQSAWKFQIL
Sequence of ETV1 (P50549 whole entry): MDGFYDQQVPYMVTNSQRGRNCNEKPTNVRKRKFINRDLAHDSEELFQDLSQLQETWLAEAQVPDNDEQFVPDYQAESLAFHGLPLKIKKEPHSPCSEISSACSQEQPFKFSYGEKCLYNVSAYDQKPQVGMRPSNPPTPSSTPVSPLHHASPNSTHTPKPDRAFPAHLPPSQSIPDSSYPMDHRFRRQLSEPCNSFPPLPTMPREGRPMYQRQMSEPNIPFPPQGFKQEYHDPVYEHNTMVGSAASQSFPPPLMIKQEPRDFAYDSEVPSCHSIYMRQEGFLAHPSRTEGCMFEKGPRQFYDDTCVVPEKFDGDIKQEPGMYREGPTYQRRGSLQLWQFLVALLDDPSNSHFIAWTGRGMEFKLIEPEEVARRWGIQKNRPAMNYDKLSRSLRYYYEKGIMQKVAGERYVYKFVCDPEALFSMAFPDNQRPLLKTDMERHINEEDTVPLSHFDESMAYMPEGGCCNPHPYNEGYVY
Sequence of ELF4 (Q99607 whole entry): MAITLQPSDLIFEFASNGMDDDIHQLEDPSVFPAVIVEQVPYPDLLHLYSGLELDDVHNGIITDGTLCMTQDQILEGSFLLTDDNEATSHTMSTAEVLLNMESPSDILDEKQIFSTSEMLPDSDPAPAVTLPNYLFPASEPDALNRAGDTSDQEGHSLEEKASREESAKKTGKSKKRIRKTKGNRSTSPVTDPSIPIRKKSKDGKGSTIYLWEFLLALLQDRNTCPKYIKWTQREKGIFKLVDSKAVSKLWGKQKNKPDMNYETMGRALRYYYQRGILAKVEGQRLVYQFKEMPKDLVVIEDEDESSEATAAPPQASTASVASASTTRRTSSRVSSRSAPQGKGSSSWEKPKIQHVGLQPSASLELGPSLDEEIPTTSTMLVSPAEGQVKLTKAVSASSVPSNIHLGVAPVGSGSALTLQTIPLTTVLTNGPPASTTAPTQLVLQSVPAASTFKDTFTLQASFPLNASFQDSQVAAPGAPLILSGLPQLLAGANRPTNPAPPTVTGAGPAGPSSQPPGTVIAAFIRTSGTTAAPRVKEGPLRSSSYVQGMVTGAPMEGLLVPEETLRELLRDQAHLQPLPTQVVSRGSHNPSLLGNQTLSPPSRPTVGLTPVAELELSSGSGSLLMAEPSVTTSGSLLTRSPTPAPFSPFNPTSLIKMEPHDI

As for GCTATA, the binding signal in the assay with FEV is 1.14 fold enrichment (6-mer frequency, TF over GST control); in the assay with ETV5, 1.18 fold enrichment (6-mer frequency, TF over GST control); with HSF1, 1.08 fold enrichment (6-mer frequency, TF over GST control); with SPIC it was 1.08 fold enrichment (6-mer frequency, TF over GST control); in the assay with ELF4, 1.14 fold enrichment (6-mer frequency, TF over GST control); in the assay with ELK4 it was 1.18 fold enrichment (6-mer frequency, TF over GST control). Moreover, the binding signal is 1.2 fold enrichment (6-mer frequency, TF over GST control) in the assay with ETV2; 1.22 fold enrichment (6-mer frequency, TF over GST control) in the assay with ELF3; 1.23 fold enrichment (6-mer frequency, TF over GST control) in the assay with CRX; 1.14 fold enrichment (6-mer frequency, TF over GST control) in the assay with ETV1; 1.16 fold enrichment (6-mer frequency, TF over GST control) in the assay with ERF; 1.08 fold enrichment (6-mer frequency, TF over GST control) in the assay with ETV3L. In addition, the binding signal is 1.14 fold enrichment (6-mer frequency, TF over GST control) with ETS2; 1.21 fold enrichment (6-mer frequency, TF over GST control) with SPDEF; 1.18 fold enrichment (6-mer frequency, TF over GST control) in the assay with ETV7; 1.15 fold enrichment (6-mer frequency, TF over GST control) with ELF5; 1.18 fold enrichment (6-mer frequency, TF over GST control) with ETV3; 1.14 fold enrichment (6-mer frequency, TF over GST control) with ETV6.
